Bioassay records deposited in PubChem by National Center for Advancing Translational Sciences (NCATS).
In the library only some 7.9% were active in any assay of this set; here they are far more common.
Lassa entry inh = qHTS for Inhibitors of binding or entry into cells for Lassa Virus; Lassa virus pseudotype entry inhibition, cell reporter; Potency, µM (doses to about 37.9 µM), actives largely listed as inhibitors; 300,000 compounds, 1.2% hits; calls by dose curve; tested in HEK293 cells; also: nearly all actives have a fitted effect of over 50% in size
HCV inh = qHTS Assay for Inhibitors of Hepatitis C Virus (HCV); Huh7.5.1 HCVcc-Cre infection, luciferase reporter, 44 h; Potency, µM (series often up to 41.8 µM), hits mostly inhibitors; 340,000 compounds, 3.4% hits; AID 651820, 2012; active = well fitted inhibition curve with a large enough effect; inconclusive = small, poorly fitted or top-dose-only effect, or another doubt; inactive = no such curve, though single readings can be large or run the other way
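HCVcc-Cre virus at an moi near 0.5 was added right after compound to cells cultured 4 h from seeding (1,000 cells/well). Luciferase activity was determined 44 h later, 15 min after substrate addition at RT.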
HCMV antiviral = qHTS Assay for inhibitors of the human cytomegalovirus (HCMV); HFF cells, HCMV-luciferase reporter, 72 h; hits give low values; activity change, negative = inhibition, % at 57.5 µM; 410,000 compounds, 4.5% hits; AID 1259415, 2018; in the data active = activity change below about -60%; inconclusive = no clear call, values can overlap the other calls; inactive = above about -39%
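After 16 h attachment at 37C, HFF cells received test compound and HCMV-luciferase (1 PFU/cell); reporter luminescence read 72 h later, data normalized against buffer-only and known inhibitor Salinomycin.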
FMDV antiviral = High Throughput Screening for Foot and Mouth Disease Virus Antivirals; FMDV antiviral cell-based qHTS; AID 1159524, 2015; Potency, µM (doses to about 57.9 µM), actives largely listed as inhibitors; 410,000 compounds, 1.2% hits; calls by dose curve; tested in HEK293T cells; also: read-out not given here; nearly all actives have a fitted effect of over 45% in size
MARV entry inh = qHTS for inhibitors of binding or entry into cells for Marburg Virus; Marburg virus pseudotyped entry inhibition, cell reporter; Potency, µM (series often up to 37.8 µM), hits mostly inhibitors; 300,000 compounds, 1.8% hits; AID 540276, 2011; calls by dose curve; tested in HEK293 cells
A number is an active result; 0 = inactive; ? = inconclusive; - = not tested or not shown; + = active, no number; [ ] = another dose, or the depositor's remark.

SMILES	Lassa entry inh	HCV inh	HCMV antiviral	FMDV antiviral	MARV entry inh
Cc1ccc(S(=O)(=O)N2[C@@H](Cc3ccccc3)CO[C@H]2CC(=O)c2ccc(F)cc2)cc1	-	-	0	0	-
CC(CCc1ccccc1)NC(=O)Cn1c(=O)nc(-c2ccccc2)c2cc(Cl)ccc21 (stereo not given)	0	-	0	0	-
N#Cc1c(N2CCN(c3ccc([N+](=O)[O-])cc3)CC2)[n+](=O)c2ccc(Cl)cc2n1[O-]	10µM	?	0	?	?
Cc1nc(SCC(=O)NCc2ccco2)c2c(C)c(C)sc2n1	?	?	0	0	14.6µM
CCOc1ccc(-c2cc(C(=O)N3CCN(C)CC3)c3ccccc3n2)cc1	0	0	0	0	?
CCn1cnc2c(Nc3cccc(Cl)c3)nc(N[C@@H]3CCCC[C@@H]3N)nc21	8.2µM	-	-	-	11.6µM
CCOc1cc(C2CC(=O)Nc3nc(SCc4ccccc4)[nH]c(=O)c32)ccc1O (stereo not given)	0	-	0	0	0
CCC(Sc1nc(C)cc(C)n1)C(=O)NC1=NN=C(c2ccc(C)cc2)CS1 (stereo not given)	?	?	-105.5	0	?
COc1cccc(-c2ccnc(-n3ncc(C(=O)NCc4cccnc4)c3C3CC3)n2)c1	-	-	-	0	-
COc1cc(NC(=O)CSc2nc(-c3cccs3)cc(C(F)(F)F)n2)cc(OC)c1OC	0	-	0	?	?
CCN1CCN(C(=O)c2ccc3c(c2)N(Cc2ccc(F)cc2)C(=O)c2ccccc2S3(=O)=O)CC1	?	-	0	0	0
Cn1c(=O)oc2ccc(S(=O)(=O)Nc3ccc(Cl)cc3[N+](=O)[O-])cc21	-	-	-62.3	-	-
O=C(COc1ncnc2ccc(Br)cc12)Nc1ccc(N2CCOCC2)cc1	0	0	0	0	0
CCc1cccc(CC)c1NC(=O)CSc1nc2ccc(N3C(=O)C4C(C3=O)[C@H]3C=C[C@@H]4C3)cc2s1 (stereo not given in full)	0	?	-72	?	0
C=CCn1c(SCC(=O)Nc2ccccc2OC)nnc1-c1ccccn1	?	7.9µM	0	?	?
COc1cc(OC)cc(C(=O)Nc2cccc3cccnc23)c1	0	0	0	0	?
COc1ccccc1OCC(=O)Nc1c(C(=O)c2ccc(F)cc2)oc2ccccc12	0	-	0	0	?
N=c1n(CCN2CCCCC2)c2ccccc2n1CC(=O)c1ccc(Cl)c(Cl)c1	0	?	0	?	8.9µM
COc1cc(-c2cc(C(=O)N3CCN(c4ccccn4)CC3)c3ccccc3n2)cc(OC)c1OC	0	12.6µM	0	?	?
CCCCN1C(=O)C(CC(=O)NCC2CCCCC2)CC(C(=O)N(CC)CC)=C1C (stereo not given)	-	-	0	0	-
COc1cccc(-c2cn3nc(C)c(C)nc3n2)c1	?	0	0	0	?
Cc1cccc(N2C(=O)c3cccc4c(N(C)CCO)ccc(c34)C2=O)c1	0	11µM	-	?	?
CSc1ccc(/C=C/c2cc(=O)c3ccccc3[nH]2)cc1	0	?	0	0	?
Cc1cccc(C(=O)N2CCC(=O)N(C(COCc3ccc(Cl)cc3)Cc3ccccc3)CC2)c1 (stereo not given)	10.3µM	?	0	?	0
O=C(N/N=C/c1ccccc1)c1ccc(OCc2ccccc2)cc1	-	0	0	0	-
SMILES	Lassa entry inh	HCV inh	HCMV antiviral	FMDV antiviral	MARV entry inh
COc1ccc(C(=O)CSc2nc(C(C)(C)C)nc3ccccc23)cc1	-	3.98µM	?	?	-
C[n+]1cn(CC(O)COCc2ccccc2)c2ccccc21 (stereo not given)	0	0	0	0	0
CCOc1ccc(NC(=O)C(=O)c2cc(C)n(-c3cc(C)cc(C)c3)c2C)cc1	0	-	0	0	0
COc1ccc(S(=O)(=O)Nc2ccc(F)cc2)cc1N(C)S(=O)(=O)c1ccc(Cl)cc1	?	?	-71.8	-	20.6µM
Cc1nc(NCc2ccco2)c2c3c(sc2n1)CCC3	0	0	-70.3	?	?
CC(C)C(=O)N1CCN(c2nc3ccc(Cl)cc3s2)CC1	-	?	0	0	-
CCCC(=O)Nc1nnc(SCC)s1	0	0	0	0	0
Cc1cccc(N2C(=O)C(CC(=O)Nc3cccc(F)c3)N(Cc3cccs3)C2=O)c1 (stereo not given)	0	-	0	0	-
Cc1ccc(NC(=O)c2oc3ccc(S(=O)(=O)N4CCCCCC4)cc3c2C)cc1Cl	0	-	0	?	-
Cn1c(CSc2ccccc2)c(C#N)c2ccccc21	?	0	0	0	0
Cc1ccc(OCC(=O)Nc2nc(-c3ccc(Br)cc3)ns2)cc1	0	-	0	0	0
NS(=O)(=O)c1ccc(CCNC(=O)Cn2c(-c3cccs3)cc3ccccc32)cc1	0	-	0	0	-
O=[N+]([O-])c1ccc(Sc2cccc3cccnc23)c([N+](=O)[O-])c1	-	0	-106	?	-
CCOC(=O)/C(C#N)=C(/C)c1ccc(OC)cc1	0	31.6µM	0	0	0
COC(=O)c1ccc(-n2c(C)cc(C(=O)CCl)c2C)cc1	-	6.31µM	-84.5	31.6µM	-
CCc1ccccc1NC(=O)C(CC)Sc1ncnc2c1sc1ccccc12 (stereo not given)	0	-	0	0	-
CC(C)(C)c1ccc(C(=O)Nc2cccc(C(=O)N3CCOCC3)c2)cc1	-	5.6µM	?	0	-
CCc1nn(CC(=O)NCc2cccc(OC)c2)c(=O)c2cc3cc(F)ccc3n12	-	-	0	0	0
COc1ccc(N=Nc2ccc(O)c3ncccc23)cc1	-	?	+	0	-
C=CCc1cccc(/C=N/NC(=O)C(C)Nc2ccc(C)cc2)c1O (stereo not given)	?	10µM	-89.4	?	?
Cc1ccc(OCC(=O)Nc2ccc3c(c2)OCCO3)cc1C	?	0	-63	0	?
CCc1nnc(NC(=O)c2ccc(S(=O)(=O)N3CCCc4ccccc43)cc2)o1	?	?	-64.4	-	?
CCOC(=O)N1CCN(C(=O)c2cc(-c3ccc(OCC)cc3)nc3ccccc23)CC1	4.61µM	?	0	0	?
CCn1nc(C)cc1C(=O)N1CCC2(CC1)c1ccccc1[C@@H](NC(=O)c1cccnc1)[C@@H]2O	-	-	-	0	-
COc1ccc2c(CNCCc3ccccc3OC)c(C(=O)O)n(Cc3ccc(F)cc3Cl)c2c1	0	-	-108	0	-
SMILES	Lassa entry inh	HCV inh	HCMV antiviral	FMDV antiviral	MARV entry inh
Oc1ccc(CNc2ccc(F)cc2)c2cccnc12	?	?	0	0	?
CNc1nc(-c2ccc3c(c2)CCN3C(=O)c2ccccc2C)cs1	?	?	0	0	?
CC1=C(C)Cc2c(nnn2-c2nc(C)nc3sc4c(c23)CCCC4)C1	-	-	-	-	0
CCCCn1c(=N)c(S(=O)(=O)c2ccc(Cl)cc2)cc2c(=O)n3cccc(C)c3nc21	0	-	0	?	0
N#C/C(=C/c1ccc(O)c([N+](=O)[O-])c1)C(=O)Nc1ccccc1	0	0	?	?	2.5µM
COc1ccc2nc(-c3ccccc3)cc(C(=O)OCC(=O)N3CCCCC3)c2c1	-	?	-61.9	0	-
CCOC(=O)C1=CNS(=O)(=O)NC1c1cccc(O)c1 (stereo not given)	-	0[8.37 µM]	0	0	-
C=CCc1cccc(/C=N/NC(=O)c2ccccc2Br)c1O	-	14.1µM	-99.1	0	-
Cc1ccc2onc(CC(=O)Nc3cc(F)ccc3F)c2c1	0	-	0	0	-
